# Measurements published in PubChem BioAssay.
# Where “and” joins values, the source holds several entries; their conditions need not be identical. Identical values can stand only once. For part of these data: Potency and affinity values are given separately. More than one record can exist for a structure, and the calls need not agree. Calls of active or inactive are those of the source. Unless noted, the rule behind the calls is not given here.
# How the values were obtained:
# [1] = polyglutamine-triggered caspase-3 activation inhibitors, cell-based (AID 1583); conditions: polyglutamine-induced caspase-3 activation, cell assay; stronger effect = higher value;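 tested at 10 µM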
# [2] = suppressors of polyQ aggregation in yeast, 75Q-TubU reporter (AID 1593); conditions: Yeast 75Q polyglutamine aggregation reporter
# [3] = rescue of polyQ-huntingtin neuronal dysfunction in worms, whole organism, C. elegans mechanosensory neurons, N-terminal huntingtin (AID 1599); conditions: touch response, stronger effect = higher value
# [4] = inhibitors of mitochondrial cytochrome c release, biochemical, purified mitochondria (AID 1603); conditions: stronger effect = lower value;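 note: mouse liver mitochondria challenged with calcium chloride; signal normalized to the plate average as 100%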
# [5] = inhibitors of polyQ protein aggregation (AID 1604); conditions: polyglutamine-induced protein aggregation inhibition assay; stronger effect = higher value; tested at 2.5 µM
# [6] = enhancers of glutamate uptake in motor neurons, MN-1 cell line (AID 1612); conditions: MN-1 motor neuron cells, stronger effect = higher value;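 note: tested at 1 µM final; 0% = mean of DMSO vehicle wells on each plate; positive means more glutamate uptake than control and negative means less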
# [7] = suppressors of polyglutamine aggregation in yeast, 75Q-TubH (AID 1616); conditions: S. cerevisiae 75Q-TubH polyglutamine aggregation suppression; stronger effect = higher value
# [8] = hESC survival regulators, cell-based (AID 493140); conditions: human embryonic stem cell survival screen; stronger effect = higher value;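 note: cells exposed to compounds for four days before counting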
# [9] = Cy5 fluorescence interference with SSB-bound oligo, artefact control for HCV NS3 helicase inhibitor project, biochemical, NIH Clinical Collection, E. coli SSB (AID 743268)
# [10] = system: Hepatitis C virus NS3 helicase; assay: HCV NS3 helicase inhibitors, primary screen, biochemical, fluorescence polarization, NIH Clinical Collection (AID 743270); conditions: NS3 helicase binding to Cy5-dT15 DNA, stronger effect = higher value, concentration not given here
# [11] = target: Single-stranded DNA-binding protein (Escherichia coli (strain K12)) (UniProt P0AGE0); assay: E. coli SSB displacement from DNA, counter-screen for HCV NS3 helicase inhibitor project, biochemical, fluorescence polarization, NIH Clinical Collection (AID 743271; in the data active = inhibition above about 28%); conditions: stronger effect = higher value, concentration not given here
# [12] = fluorescence interference in NS3h assay format, artefact control for HCV NS3 helicase inhibitor project, biochemical, NIH Clinical Collection (AID 743272); conditions: fluorescence interference counterscreen, stronger effect = lower value;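 note: HCV NS3 helicase with a Cy5 labelled single stranded DNA probe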
# [13] = modulation of C. elegans fzo-1 (AID 1259413);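 note: fzo-1 mutant C. elegans worms in liquid wells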; conditions: C. elegans fzo-1 modulator screen, mean read-out; stronger effect = higher value
# [14] = target: NAD(+) hydrolase SARM1 (Homo sapiens) (UniProt Q6SZW1); assay: SARM1 TIR NADase inhibitors, cell lysate, NAD-Glo luminescence (AID 1508614;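 active = compound whose remaining NAD level is above about 45 nM, limit read from the data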;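 note: higher remaining NAD means stronger inhibition of SARM1 NADase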); conditions: SAM-TIR HEK293T lysate NADase, at 1 µM, stronger effect = higher value
# [15] = target: Mitogen-activated protein kinase 7 (Homo sapiens) (UniProt Q13164); assay: ERK5 transactivation activators in reporter cells, primary screen, cell-based, HTS (AID 1508626;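 active = luciferase signal above three times the same-plate solvent-only control wells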;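 note: luciferase driven by Gal4-ERK5 fusion binding five Gal4 sites before minimal TATA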); conditions: HeLa Gal4-ERK5 transactivation, 18 h, at 5 µM, stronger effect = higher value
# [16] = viability rescue of complex I mutant cybrids, primary screen, cell-based, galactose medium, ATP luminescence (AID 1645843;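 active = z-score of at least 1.8 in each of two replicates, scored against plate mean and spread of sample wells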;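 note: positive z means more ATP and so rescue of galactose-driven cybrid death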); conditions: complex I mutant cybrid cells, 72 h, stronger effect = higher value
# R275C/beta2Delta = assay: modulators of BK channel variants, profiling panel, selectivity assay, cell-based, U2OS BacMam, thallium flux, beta subunits (AID 1259406;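 active = thallium flux through the channel raised or lowered by more than 3 SD from vehicle-only wells, actives on both sides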;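 note: initial slope of Thallos dye fluorescence rise after thallium is added; log ratio against the mean of 0.3% DMSO vehicle wells on the same plate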); conditions: at 30 µM
# R275C/beta4 = assay: as above; conditions: at 30 µM
# R275C/Slo1WT/beta2 = assay: as above; conditions: at 30 µM
# [17] = ICB984 medulloblastoma cell growth inhibition, synergistic combos for chromothripsis tumors, cisplatin or BGB combos (AID 1671451); conditions: ICB984 medulloblastoma cells, drug combinations, stronger effect = higher value;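 note: cells exposed for 96 hours before readout; 0% = vehicle DMSO and 100% = killing by high DMSO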
# [18] = measured here: 5 uM single agent, at 5 µM
# Chain of NAD(+) hydrolase SARM1 (Homo sapiens) (Q6SZW1 whole entry, looked up, the tested form may be a part): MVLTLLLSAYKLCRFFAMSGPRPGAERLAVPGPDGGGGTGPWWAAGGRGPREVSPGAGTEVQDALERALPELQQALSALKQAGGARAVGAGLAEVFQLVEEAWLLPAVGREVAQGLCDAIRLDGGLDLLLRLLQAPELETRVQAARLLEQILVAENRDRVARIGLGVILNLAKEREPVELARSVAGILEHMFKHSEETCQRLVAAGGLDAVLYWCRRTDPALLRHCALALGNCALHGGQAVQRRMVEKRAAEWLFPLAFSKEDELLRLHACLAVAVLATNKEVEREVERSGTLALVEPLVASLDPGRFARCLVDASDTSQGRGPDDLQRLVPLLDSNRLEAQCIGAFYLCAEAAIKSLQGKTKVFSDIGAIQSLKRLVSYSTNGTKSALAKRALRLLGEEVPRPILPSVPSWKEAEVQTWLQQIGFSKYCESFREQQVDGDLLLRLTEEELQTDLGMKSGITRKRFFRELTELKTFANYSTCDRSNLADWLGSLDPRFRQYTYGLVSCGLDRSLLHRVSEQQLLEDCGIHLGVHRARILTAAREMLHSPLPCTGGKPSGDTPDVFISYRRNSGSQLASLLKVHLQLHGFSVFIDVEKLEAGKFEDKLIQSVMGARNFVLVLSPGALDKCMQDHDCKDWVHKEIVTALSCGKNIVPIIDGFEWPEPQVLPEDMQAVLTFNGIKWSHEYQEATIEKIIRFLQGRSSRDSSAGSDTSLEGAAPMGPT
# Chain of Mitogen-activated protein kinase 7 (Homo sapiens) (Q13164 whole entry, looked up, the tested form may be a part): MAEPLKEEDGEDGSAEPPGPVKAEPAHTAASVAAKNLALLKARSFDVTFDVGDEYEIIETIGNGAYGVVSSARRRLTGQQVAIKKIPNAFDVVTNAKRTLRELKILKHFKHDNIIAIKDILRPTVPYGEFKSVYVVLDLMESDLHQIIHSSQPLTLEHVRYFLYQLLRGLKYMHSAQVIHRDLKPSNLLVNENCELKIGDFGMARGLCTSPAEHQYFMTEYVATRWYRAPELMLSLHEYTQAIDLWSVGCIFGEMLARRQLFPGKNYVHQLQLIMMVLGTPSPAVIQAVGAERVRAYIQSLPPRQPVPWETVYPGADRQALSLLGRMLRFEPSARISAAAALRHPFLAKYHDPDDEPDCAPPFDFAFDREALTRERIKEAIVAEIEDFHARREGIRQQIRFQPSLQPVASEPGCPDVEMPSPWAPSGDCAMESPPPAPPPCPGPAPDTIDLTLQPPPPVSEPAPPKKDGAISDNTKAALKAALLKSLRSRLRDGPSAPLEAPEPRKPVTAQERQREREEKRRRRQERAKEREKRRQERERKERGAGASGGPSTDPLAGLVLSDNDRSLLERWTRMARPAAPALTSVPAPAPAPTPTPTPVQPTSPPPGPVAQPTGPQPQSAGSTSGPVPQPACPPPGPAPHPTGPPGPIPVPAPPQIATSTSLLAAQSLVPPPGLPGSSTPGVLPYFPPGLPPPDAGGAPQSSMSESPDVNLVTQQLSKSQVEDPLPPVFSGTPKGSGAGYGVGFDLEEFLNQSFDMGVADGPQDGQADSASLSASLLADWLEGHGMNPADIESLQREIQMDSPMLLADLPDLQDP
smiles,measurement,setting,value
OCCN1CCN(CCCN2c3ccccc3Sc3ccc(C(F)(F)F)cc32)CC1,inhibition,[1],-7.66%
same,score,[2],1.32
same,rescue above control,[3],0
same,cytochrome c release ratio,[4],2.24
same,inhibition of aggregation,[5],51.3%
same,glutamate uptake change,[6],-9.51%
same,aggregation suppression score,[7],1.51
same,survival,[8],5.33 (inactive)
same,fluorescence ratio,[9],0.8 (active)
same,inhibition,[10],-6.33% (inactive)
same,inhibition,[11],5.91% (inactive)
same,fluorescence ratio,[12],0.82 (inactive)
same,mean signal,[13],243 (inactive)
same,remaining NAD,[14],10 nM (inactive)
same,luciferase signal,[15],28 AU (inactive)
same,z-score,[16],-1.04 (inactive) and -1.87 (inactive) and -0.735 (inactive)
same,log fold change Tl+ flux,R275C/beta2Delta,0.0662 (inactive)
same,log fold change Tl+ flux,R275C/beta4,0.23 (active)
same,log fold change Tl+ flux,R275C/Slo1WT/beta2,-0.0356 (inactive)
Cc1ncc([N+](=O)[O-])n1CC(C)O (stereo unspecified),fluorescence ratio,[9],1.05 (inactive)
same,inhibition,[10],5.15% (inactive)
same,inhibition,[11],6.83% (inactive)
same,fluorescence ratio,[12],1 (inactive)
same,mean signal,[13],281 (inactive)
same,remaining NAD,[14],10 nM (inactive)
same,luciferase signal,[15],40 AU (inactive)
same,z-score,[16],0.59 (inactive) and 0.27 (inactive)
same,log fold change Tl+ flux,R275C/beta2Delta,-0.0048 (inactive)
same,log fold change Tl+ flux,R275C/beta4,-0.0387 (inactive)
same,log fold change Tl+ flux,R275C/Slo1WT/beta2,0.0129 (inactive)
Cc1ccc(-c2cc(C(F)(F)F)nn2-c2ccc(S(N)(=O)=O)cc2)cc1,inhibition,[1],23.5%
same,score,[2],-0.03
same,rescue above control,[3],17.2
same,cytochrome c release ratio,[4],4.42
same,inhibition of aggregation,[5],77%
same,glutamate uptake change,[6],-10.9%
same,aggregation suppression score,[7],0.638
same,fluorescence ratio,[9],1.06 (inactive)
same,inhibition,[10],-14.1% (inactive)
same,inhibition,[11],-0.48% (inactive)
same,fluorescence ratio,[12],1.02 (inactive)
same,mean signal,[13],242 (inactive)
same,remaining NAD,[14],10 nM (inactive)
same,luciferase signal,[15],28 AU (inactive)
same,z-score,[16],2.48 (active) and 1.33 (inactive) and 1.65 (inactive)
same,log fold change Tl+ flux,R275C/beta2Delta,-0.0274 (inactive)
same,log fold change Tl+ flux,R275C/beta4,-0.00588 (inactive)
same,log fold change Tl+ flux,R275C/Slo1WT/beta2,-0.0385 (inactive)
O=C1C(CCS(=O)c2ccccc2)C(=O)N(c2ccccc2)N1c1ccccc1 (stereo unspecified),inhibition,[1],18.6%
same,score,[2],0.1
same,rescue above control,[3],-11.1
same,cytochrome c release ratio,[4],0.57
same,inhibition of aggregation,[5],71.9%
same,glutamate uptake change,[6],-6.33%
same,aggregation suppression score,[7],0.341
same,survival,[8],40.2 (inactive)
same,mean signal,[13],224 (inactive)
same,remaining NAD,[14],10 nM (inactive)
same,luciferase signal,[15],104 AU (inactive)
same,z-score,[16],-0.05 (inactive)
same,log fold change Tl+ flux,R275C/beta2Delta,-0.0044 (inactive)
same,log fold change Tl+ flux,R275C/beta4,-0.0311 (inactive)
same,log fold change Tl+ flux,R275C/Slo1WT/beta2,0.0214 (inactive)
Cn1cnc([N+](=O)[O-])c1Sc1ncnc2nc[nH]c12,inhibition,[1],18.4%
same,score,[2],0.86
same,rescue above control,[3],-3.67
same,cytochrome c release ratio,[4],0.54
same,inhibition of aggregation,[5],83.1%
same,glutamate uptake change,[6],-23.5%
same,aggregation suppression score,[7],1.11
same,survival,[8],7.25 (inactive)
same,fluorescence ratio,[9],1.03 (inactive)
same,inhibition,[10],-3.18% (inactive)
same,inhibition,[11],-2.76% (inactive)
same,fluorescence ratio,[12],0.99 (inactive)
same,mean signal,[13],260 (inactive)
same,remaining NAD,[14],10 nM (inactive)
same,luciferase signal,[15],408 AU (active)
same,z-score,[16],-0.21 (inactive) and -1.11 (inactive)
same,inhibition,"[17]; BGB IC20 combo, at 0.005 µM",-7.33% and 0.138%
same,inhibition,"[17]; BGB IC40 combo, at 0.005 µM",-44% and -68.5%
same,inhibition,"[17]; BGB IC40 combo, at 0.05 µM",-15.3% and -11.2%
same,inhibition,[17]; at 0.5 µM,-19.6% (inactive) and -22.9% (inactive)
same,inhibition,"[17]; cisplatin combo, at 0.05 µM",-15.3% and -15.6%
same,inhibition,"[17]; cisplatin combo, at 0.5 µM",-29.3% and -25.2%
same,inhibition,"[17]; cisplatin combo, at 5 µM",-23% and 1.4%
same,inhibition,[17]; [18],-20.7% and -15.2%
same,log fold change Tl+ flux,R275C/beta2Delta,-0.053 (inactive)
same,log fold change Tl+ flux,R275C/beta4,-0.0246 (inactive)
same,log fold change Tl+ flux,R275C/Slo1WT/beta2,0.0598 (inactive)
CN[C@H]1CC[C@@H](c2ccc(Cl)c(Cl)c2)c2ccccc21,mean signal,[13],250 (inactive)
same,luciferase signal,[15],48 AU (inactive)
same,z-score,[16],-1.29 (inactive) and -1.52 (inactive) and -0.69 (inactive)
same,log fold change Tl+ flux,R275C/beta2Delta,-0.0453 (inactive) and -0.0183 (inactive)
same,log fold change Tl+ flux,R275C/beta4,0.997 (active) and 0.996 (active)
same,log fold change Tl+ flux,R275C/Slo1WT/beta2,0.019 (inactive) and -0.2 (active)
O=c1[nH]cc(F)c(=O)[nH]1,inhibition,[1],7.47%
same,score,[2],0.35
same,rescue above control,[3],-13.1
same,cytochrome c release ratio,[4],0.98
same,inhibition of aggregation,[5],41.6%
same,glutamate uptake change,[6],-1.19%
same,aggregation suppression score,[7],0.203
same,fluorescence ratio,[9],0.97 (inactive)
same,inhibition,[10],-3.18% (inactive)
same,inhibition,[11],-0.48% (inactive)
same,fluorescence ratio,[12],0.92 (inactive)
same,mean signal,[13],262 (inactive)
same,remaining NAD,[14],10 nM (inactive)
same,luciferase signal,[15],80 AU (inactive)
same,z-score,[16],6.85 (active) and -1.25 (inactive) and 2.99 (active)
same,inhibition,"[17]; BGB IC20 combo, at 0.005 µM",-34.1%
same,inhibition,"[17]; BGB IC40 combo, at 0.005 µM",-27.4%
same,inhibition,"[17]; BGB IC40 combo, at 0.05 µM",5.15%
same,inhibition,[17]; at 0.5 µM,0.32% (inactive)
same,inhibition,"[17]; cisplatin combo, at 0.05 µM",5.15%
same,inhibition,"[17]; cisplatin combo, at 0.5 µM",7.66%
same,inhibition,"[17]; cisplatin combo, at 5 µM",-4.18%
same,inhibition,[17]; [18],-20.2%
same,log fold change Tl+ flux,R275C/beta2Delta,-0.0331 (inactive)
same,log fold change Tl+ flux,R275C/beta4,-0.0876 (inactive)
same,log fold change Tl+ flux,R275C/Slo1WT/beta2,0.0575 (inactive)
N[C@@H](C(=O)N[C@@H]1C(=O)N2C(C(=O)O)=C(Cl)CS[C@H]12)c1ccccc1,survival,[8],9 (inactive) and 6.75 (inactive)
same,fluorescence ratio,[9],0.95 (inactive)
same,inhibition,[10],-4.59% (inactive)
same,inhibition,[11],1.97% (inactive)
same,fluorescence ratio,[12],0.91 (inactive)
same,mean signal,[13],277 (inactive)
same,remaining NAD,[14],10 nM (inactive)
same,luciferase signal,[15],32 AU (inactive)
same,log fold change Tl+ flux,R275C/beta2Delta,0.0124 (inactive)
same,log fold change Tl+ flux,R275C/beta4,-0.0176 (inactive)
same,log fold change Tl+ flux,R275C/Slo1WT/beta2,-0.0279 (inactive)
NCc1ccc(S(N)(=O)=O)cc1,inhibition,[1],-6.75%
same,score,[2],1.19
same,rescue above control,[3],-7.83
same,cytochrome c release ratio,[4],0.88
same,inhibition of aggregation,[5],81.7%
same,glutamate uptake change,[6],-7.14%
same,aggregation suppression score,[7],1.05
same,survival,[8],13.4 (inactive)
same,fluorescence ratio,[9],1.01 (inactive)
same,inhibition,[10],-7.73% (inactive)
same,inhibition,[11],1.05% (inactive)
same,fluorescence ratio,[12],1.01 (inactive)
same,mean signal,[13],250 (inactive)
same,remaining NAD,[14],10 nM (inactive)
same,luciferase signal,[15],92 AU (inactive)
same,z-score,[16],1.92 (inactive)
same,log fold change Tl+ flux,R275C/beta2Delta,0.176 (active)
same,log fold change Tl+ flux,R275C/beta4,-0.0166 (inactive)
same,log fold change Tl+ flux,R275C/Slo1WT/beta2,-0.0456 (inactive)
CCCCCCNC(=O)n1cc(F)c(=O)[nH]c1=O,fluorescence ratio,[9],1.03 (inactive)
same,inhibition,[10],0.4% (inactive)
same,inhibition,[11],1.44% (inactive)
same,fluorescence ratio,[12],0.97 (inactive)
same,mean signal,[13],292 (inactive)
same,remaining NAD,[14],10 nM (inactive)
same,luciferase signal,[15],32 AU (inactive)
same,z-score,[16],1.85 (inactive)
same,inhibition,"[17]; BGB IC20 combo, at 0.005 µM",-17.4% and -9.29%
same,inhibition,"[17]; BGB IC40 combo, at 0.005 µM",-22.5% and -2.82%
same,inhibition,"[17]; BGB IC40 combo, at 0.05 µM",-29.3% and 7.79%
same,inhibition,[17]; at 0.5 µM,-42.7% (inactive) and -3.92% (inactive)
same,inhibition,"[17]; cisplatin combo, at 0.05 µM",-33.9% and 7.79%
same,inhibition,"[17]; cisplatin combo, at 0.5 µM",-50% and -4.83%
same,inhibition,"[17]; cisplatin combo, at 5 µM",-43.5% and -25.3%
same,inhibition,[17]; [18],-14.5% and -8.95%
same,log fold change Tl+ flux,R275C/beta2Delta,-0.0282 (inactive)
same,log fold change Tl+ flux,R275C/beta4,-0.000915 (inactive)
same,log fold change Tl+ flux,R275C/Slo1WT/beta2,-0.00804 (inactive)
